According to PubChem BioAssay:
Unmarked numbers belong to inactive results. No rule for the calls is given here.

Target: Pantothenate synthetase (Mycobacterium tuberculosis (strain ATCC 25618 / H37Rv)) (UniProt P9WIL5)
Test: Recombinant Mtb pantothenate synthetase (PanC) inhibitors, coupled enzyme, confirmatory (AID 375);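 also: 0% = full reaction with vehicle and 100% = no enzyme background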
Details: coupled enzyme assay; at 10 µM, stronger effect = higher value

Pantothenate synthetase (Mycobacterium tuberculosis (strain ATCC 25618 / H37Rv)), sequence (P9WIL5 whole entry, looked up): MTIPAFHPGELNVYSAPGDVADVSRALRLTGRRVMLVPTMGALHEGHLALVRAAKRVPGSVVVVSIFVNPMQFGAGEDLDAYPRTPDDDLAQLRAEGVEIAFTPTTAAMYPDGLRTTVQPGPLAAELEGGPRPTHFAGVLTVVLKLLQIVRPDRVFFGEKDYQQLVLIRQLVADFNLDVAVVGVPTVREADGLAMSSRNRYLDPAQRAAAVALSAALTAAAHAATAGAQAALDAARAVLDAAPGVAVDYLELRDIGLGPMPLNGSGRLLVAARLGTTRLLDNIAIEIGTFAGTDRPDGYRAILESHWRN

Compound | inhibition [%]
Cc1ccc(C)n1-c1ccc(-n2cnnn2)cc1 | 2
CN(C)CCN1C(=O)c2oc3ccc(Cl)cc3c(=O)c2C1c1cccc(Br)c1 (stereo not given) | 0
COc1ccc(NC(=O)Cn2nnc(-c3ccccc3F)n2)cc1Cl | 0
CCC1CCCCN1CCNS(=O)(=O)c1ccc2c(c1)oc(=O)n2C (stereo not given) | 1
Cc1cc(C(F)(F)F)c2c(C)nn(CCc3nn[nH]n3)c2n1 | 0
CC1=C/C(=C/N(C)c2ccccc2)C(=O)S1 | 1
O=C(NCC1CCCCN1)c1cc(OCC(F)(F)F)ccc1OCC(F)(F)F (stereo not given) | 3
CC1CCN(c2oc(-c3ccccc3F)nc2C#N)CC1 | 4
c1ccc(CCNc2ccc3nncn3n2)cc1 | 2
O=C(O)CCn1c(SCc2ccccc2)nc2ccccc21 | 0
Cc1csc(NC(=O)CSc2nsc(SCC(=O)Nc3nc(C)cs3)c2C#N)n1 | 2
COc1ccc(N2CCN(C(=O)CSc3ccccc3)CC2)cc1 | 6
O=S(=O)(c1ccc(S(=O)(=O)N2CCN3CCCC3C2)cc1)N1CCCC1 (stereo not given) | 0
Cc1ccccc1CSCC(=O)c1c(N)n(C)c(=O)n(C)c1=O | 2
CCSc1nnc(NC(=O)C2CCCN(S(=O)(=O)c3cnc[nH]3)C2)s1 (stereo not given) | 7
COc1ccc(C)cc1S(=O)(=O)Nc1cccnc1 | 0
COc1ccccc1C(=O)NCCc1nc2ccccc2n1C | 1
CCn1c2ccccc2c2cc(NC(=O)CSc3nnc(C4CC4)n3Cc3ccco3)ccc21 | 1
O=C(c1cnccn1)N(c1ccccc1)C1(C(=O)NC2CCCC2)CCCCC1 | 0
N#CC1=C(N)Oc2n[nH]c(-c3ccncc3)c2C1c1ccsc1 (stereo not given) | 0

Compound | inhibition [%]
NCc1ccc(S(N)(=O)=O)cc1 | 2
CC1CCCN(c2ccc(C(=O)NCc3cccs3)cn2)C1 (stereo not given) | 1
O=C(c1ccccc1)c1ccc(N2CCNCC2)cc1 | 3
COc1ccc(Cn2nnnc2C(c2cc3cc(C)cc(C)c3[nH]c2=O)N2CCOCC2)cc1 (stereo not given) | 0
CC1=C(C(=O)Nc2ccccc2)C(c2cccs2)C(C#N)=C(SCC#N)N1 (stereo not given) | 5
Cc1ccc(O)c(-c2cc(C(=O)Nc3ccc(S(=O)(=O)N4CC(C)OC(C)C4)cc3)[nH]n2)c1 (stereo not given) | 5
COC(=O)c1ccccc1NC(=O)C1CC=CCC1C(=O)O (stereo not given) | 0
CC1CCN(Cc2ccc(NC(=O)C3CCN(c4nnc(-n5cccc5)s4)CC3)cc2)CC1 | 0
O=C(O)COc1ccc(S(=O)(=O)NCCc2ccccc2)cc1 | 6
CN(Cc1ccccc1)C(=O)c1cc(-c2ccc(Br)cc2)on1 | 0
Cc1ccccc1-c1nc(CN2CCC(C(=O)NCc3cccnc3)CC2)c(C)o1 | 0
COC(=O)C1CCN(C(=O)NC(C)(C)C)CC1 | 6
Cc1cc(C(=O)CSCc2nnc3n(CCC(C)C)c(=O)c4ccccc4n23)c(C)n1C | 8
COc1ccc(CNC(=O)CN(C(=O)c2ccc(CN3CCOCC3)o2)C2CCCC2)cc1 | 0
O=C(O)/C=C/c1ccc(O)c(O)c1 | 1
CCN1CCN(C(c2ccc(F)cc2)c2nnnn2Cc2cccs2)CC1 (stereo not given) | 0
O=C(OCc1nnc(-c2ccc(Cl)cc2)o1)c1ccc(=O)n(Cc2ccccc2)n1 | 0
CCOC(=O)c1cc2sc(C)cc2n1C(C)C(=O)OCC (stereo not given) | 11
O=C(CN(c1ccc(F)cc1)S(=O)(=O)c1ccc2c(c1)OCCO2)Nc1cccnc1 | 0
Clc1ccc2c(c1)[C@H]1OCC[C@H]1[C@@H](c1ccco1)N2 | 3
